The whole screen tested about 310,000 compounds, of which about 1,900 (0.61%) were called active. Inconclusive results (about 8%) are left out. Calls follow the shape of the full dose curve; tested in A549 cells. Many of the other results were omitted from the sample, so actives are more common in it than they were.
Assay: qHTS for Stage-Specific Inhibitors of Vaccinia Orthopoxvirus: mCherry Reporter Primary qHTS; also: nearly all actives have a fitted effect of over 35% in size
Conditions: Vaccinia virus mCherry reporter infection, fluorescence; series mostly up to 36.5 µM; activity change, negative = inhibition: at the top concentration
% is scaled to controls: 0 for no effect and ±100 for the full control effect; potency is read from the fitted curve at half-maximal effect.

Compound	outcome	Potency	activity change, negative = inhibition
C/C(=N\NC(=O)Cc1ccc(F)cc1)c1ccc(F)cc1			-19.4% (inactive)
CN(C(=O)c1cccc(NC(=O)Cc2cccc([N+](=O)[O-])c2)c1)C1CCCCC1		10 µM (active)	
CCCC[C@@H]1CN=C(N)N1CCc1cc(C(F)(F)F)cc(C(F)(F)F)c1		11.2 µM (active)	
Nc1nonc1-n1nnc(C(=O)N/N=C/c2cc(Br)ccc2O)c1CSC1=NCCS1		7.08 µM (active)	
CC(C)NC(=O)c1ccc(Cl)cc1Cl	inactive		
COc1ccccc1Cc1c(-c2ccc(Cl)cc2)nc2ccc(Cl)cn12			-16.7% (inactive)
CCCc1nc2c3ccccc3ccn2c1Cc1ccccc1C(F)(F)F	inactive		
O=C(C1CC(=O)N(c2ccc(F)cc2)C1)N1CCN(c2ccccc2)CC1 (configuration not stated)			0.265% (inactive)
O=C(CO/N=C/c1ccccc1O)NNC(=O)c1ccccc1Cl			-20.3% (inactive)
OC(CBr)C[n+]1cccc2cc(Br)ccc21 (configuration not stated)			-6.11% (inactive)
CCOC(=O)c1cc2cc(OC)ccc2n1C1CCN(C)CC1			-10.5% (inactive)
CC1(c2cccc(Br)c2)NC(=O)N(CC(=O)NCCC2=CCCCC2)C1=O (configuration not stated)			-13.2% (inactive)
Fc1ccc(/C=N/Nc2nc(-c3cccnc3)nc3ccccc23)cc1	inactive [at 7.34 µM]		
COC1CC(OC2CC[C@@]3(C=O)C4CC[C@]5(C)C(C6=CC(=O)OC6)CC[C@@]5(O)C4CC[C@]3(O)C2)OC(C)C1O (some centres not stated)		2.51 µM (active)	
O=C(CSc1nnc(CNC(=O)c2ccc(F)cc2)o1)Nc1ccc2c(c1)OCO2			-8.65% (inactive)
CCCNC(=O)C1(C)CCN(Cc2ccc(Cl)c(Cl)c2)C1 (configuration not stated)			10.3% (inactive)
CN(C(=O)c1cccc(NC(=O)Cc2cccc(NC(=O)C3CCCN(C(=O)C4CC4)C3)c2)c1)C1CCC1 (configuration not stated)			-2.68% (inactive)
CN(C)c1ccc(/C=C/C(=O)c2ccc(O)cc2)cc1[N+](=O)[O-]		15.8 µM (active)	
CCCOc1ccc(F)cc1-c1cc(C(=O)NCc2ccc(F)cc2)[nH]n1			-8.69% (inactive)
COc1cccc(CNc2nc(NCc3cccs3)nc3ccsc23)c1			-24.8% (inactive)
NC(=O)Nc1ccc(/C=C/c2ccnc3ccccc23)cc1			21.3% (inactive)
O=C(Nc1ccccn1)C1CCN(S(=O)(=O)c2ccccc2)CC1			14.8% (inactive)
COc1ccc2sc(-c3ccc(S(C)(=O)=O)cc3)c(C#Cc3cncn3C)c2c1			-22.7% (inactive)
O=C(C(=O)N1CCC(c2ccccc2)CC1)c1ccccc1	inactive		
Cc1oc2c(c1C(=O)N1CCOCC1)C(=O)c1ccccc1C2=O		11.2 µM (active)	
Cc1ccc(-n2c(SCC(=O)N3c4ccccc4Sc4ccccc43)nnc2-c2ccncc2)cc1	inactive		
O=C(NC(c1ccc(Cl)cc1)c1cnccn1)C1CCN(Cc2ccc(Cl)cc2)CC1 (configuration not stated)	inactive		

Source: PubChem BioAssay AID720579 (National Center for Advancing Translational Sciences (NCATS), 2013)
